Laboratory results reported in PubChem BioAssay (NCATS).
“And” between values parts separate entries of the source, which are not always exact repeats. Equal values may be shown once. Inconclusive results are not listed. Where a structure was tested more than once in an assay, its records may differ in their call. The source made the active and inactive calls. Calls come from the whole dose curve; as a rule, active = well fitted inhibition curve with a large enough effect; inconclusive = small, poorly fitted or top-dose-only effect; inactive = flat fitted curve, though single readings scatter.

Columns and labels:
CRL-7250 = normal cell line; assay: Cytotoxic Profiling of Annotated Libraries Using Quantitative High-Throughput Screening (AID 1296008); conditions: Five cell lines viability, CellTiter-Glo ATP luminescence, 48-72 h; max response: hits give low values; for max response: % is set by controls: 0 for no effect and ±100 for the full control effect
In short: (§1)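 Cytotoxicity was measured as CellTiter-Glo ATP luminescence, read after 10 min at room temperature. Compound treatment of the cells lasted 48 or 72 hr at 37 degrees Celsius in a qHTS format.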

HEK293 = assay: as above; conditions: Five cell lines viability, CellTiter-Glo ATP luminescence, 48-72 h; max response: hits give low values
In short: as §1

HaCat [1] = assay: as above; conditions: Five cell lines viability, CellTiter-Glo ATP luminescence, 48-72 h; max response: hits give low values
In short: as §1

KB-3-1 = assay: as above; conditions: Five cell lines viability, CellTiter-Glo ATP luminescence, 48-72 h; max response: hits give low values
In short: as §1

NIH3T3 = assay: as above; conditions: Five cell lines viability, CellTiter-Glo ATP luminescence, 48-72 h; max response: hits give low values
In short: as §1

MCC-13 = assay: qHTS assay to identify novel small-molecules to repurpose for Merkel cell carcinoma treatment (AID 1296009); conditions: MCC and control cell lines, CellTiter-Glo viability, 72 h; series mostly up to 46 µM
In short: (§2)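 After compound transfer in DMSO, plates were kept 72 hr at 37 degree celsius. Luminescent ATP signal from CellTiter-Glo served as viability measure, normalized against DMSO and no-cell controls.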

MCC-26 = assay: as above; conditions: MCC and control cell lines, CellTiter-Glo viability, 72 h; series mostly up to 46 µM
In short: as §2

HACAT [2] = assay: as above; conditions: MCC and control cell lines, CellTiter-Glo viability, 72 h; at 44.8 µM (top of the series) unless noted
In short: as §2

P93_24 = assay: qHTS profiling for inhibitors of Plasmodium falciparum proliferation (AID 504749); conditions: P. falciparum in erythrocytes, SYBR Green DNA, 72 h; series mostly up to 28.7 µM
In short: (§3)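 Three-day growth assay of blood-stage parasites in erythrocytes (0.3% parasitemia, 2.5% hematocrit) at 37 C, 5% CO2, quantified by SYBR Green DNA staining after overnight detergent lysis.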

P94_40 = assay: as above; conditions: P. falciparum in erythrocytes, SYBR Green DNA, 72 h; series mostly up to 28.7 µM
In short: as §3

PAD = assay: as above; conditions: P. falciparum in erythrocytes, SYBR Green DNA, 72 h; series mostly up to 28.7 µM
In short: as §3

PC15 = assay: as above; conditions: P. falciparum in erythrocytes, SYBR Green DNA, 72 h; series mostly up to 28.7 µM
In short: as §3

PC26 = assay: as above; conditions: P. falciparum in erythrocytes, SYBR Green DNA, 72 h; series mostly up to 28.7 µM
In short: as §3

PC49 = assay: as above; conditions: P. falciparum in erythrocytes, SYBR Green DNA, 72 h; series mostly up to 28.7 µM
In short: as §3

SC27B = assay: as above; conditions: P. falciparum in erythrocytes, SYBR Green DNA, 72 h; series mostly up to 28.7 µM
In short: as §3

TAB109 = assay: as above; conditions: P. falciparum in erythrocytes, SYBR Green DNA, 72 h; series mostly up to 28.7 µM
In short: as §3

TAB113 = assay: as above; conditions: P. falciparum in erythrocytes, SYBR Green DNA, 72 h; series mostly up to 28.7 µM
In short: as §3

TAB165 = assay: as above; conditions: P. falciparum in erythrocytes, SYBR Green DNA, 72 h; series mostly up to 28.7 µM
In short: as §3

W2 = assay: as above; conditions: P. falciparum in erythrocytes, SYBR Green DNA, 72 h; series mostly up to 28.7 µM
In short: as §3

HEK293T = assay: qHTS assay to identify novel small-molecules to repurpose for Merkel cell carcinoma treatment (AID 1296009); conditions: MCC and control cell lines, CellTiter-Glo viability, 72 h; at 44.8 µM (top of the series)
In short: as §2
Note: nearly all actives have a fitted effect of over 60% in size.
Potency is the fitted concentration of half-maximal effect.

COc1ncc(-c2ccc3nccc(-c4ccnnc4)c3c2)cc1NS(=O)(=O)c1ccc(F)cc1F
active: Potency (HEK293) 0.0206 µM | Potency (HaCat [1]) 0.0065 µM | Potency (KB-3-1) 590 nM and 103 nM | Potency (NIH3T3) 0.0037 µM | Potency (MCC-13) 0.833 µM | Potency (MCC-26) 0.372 µM
inactive: max response (CRL-7250) -92.9% | max response (HEK293) -126% | max response (HaCat [1]) -157%

O=C(NC1CCOCC1)c1ccc(-c2cc(-c3cn[nH]c3-c3ccccn3)ccn2)cc1
inactive: max response (CRL-7250) -5.17% | outcome (CRL-7250) | max response (HEK293) -15.5% | max response (HaCat [1]) 2.12% | outcome (HaCat [1]) | max response (KB-3-1) -6.4% and 1.2% | outcome (HACAT [2]) | Potency (MCC-13) | Potency (MCC-26)

O=C(Nc1ccccc1-c1cn2c(CN3CCNCC3)csc2n1)c1cnc2ccccc2n1
active: Potency (CRL-7250) 26.4 µM | Potency (HEK293) 23.5 µM | Potency (NIH3T3) 29.6 µM | Potency (MCC-26) 33.2 µM
inactive: max response (HaCat [1]) 4.92% | outcome (HaCat [1]) | outcome (HACAT [2])

O=C(O)Cc1cccc2ccccc12
inactive: outcome (P93_24) | Potency (P94_40) | outcome (PAD) | outcome (PC15) | Potency (PC26) | outcome (PC49) | Potency (SC27B) | outcome (TAB109) | Potency (TAB113) | Potency (TAB165) | Potency (W2) | outcome (CRL-7250) | max response (HEK293) 0.788% and 3.55% | max response (HaCat [1]) -10.3% | outcome (HaCat [1]) | max response (KB-3-1) 13.8% and -7.33% | outcome (HACAT [2]) | Potency (MCC-13) | Potency (MCC-26)

C[C@@H](O)[C@H]1C(=O)N2C(C(=O)O)=C(S[C@@H]3CN[C@H](C(=O)N(C)C)C3)[C@H](C)[C@H]12
inactive: outcome (P93_24) | Potency (P94_40) | outcome (PAD) | outcome (PC15) | Potency (PC26) | outcome (PC49) | Potency (SC27B) | outcome (TAB109) | Potency (TAB113) | Potency (TAB165) | Potency (W2) | max response (CRL-7250) 3.74% | outcome (CRL-7250) | outcome (HEK293) | max response (HaCat [1]) -2.71% | outcome (HaCat [1]) | max response (KB-3-1) -4.18% | max response (NIH3T3) -2.02% and 0.837% | outcome (HACAT [2]) | outcome (HEK293T) | Potency (MCC-13) | Potency (MCC-26)

CC(C)(C)c1cc(C(=O)O)c(NC(=O)Nc2ccc3[nH]ncc3c2)s1
inactive: max response (CRL-7250) -5.25% and -2.72% | max response (HEK293) -1.74% and 1.5% | max response (HaCat [1]) -3.43% | outcome (HaCat [1]) | max response (KB-3-1) -9% | outcome (KB-3-1) | max response (NIH3T3) -6.15% | outcome (NIH3T3) | outcome (HACAT [2]) | Potency (MCC-13) | Potency (MCC-26)

CC(C)n1nc(-c2ccc3oc(N)nc3c2)c2c(N)ncnc21
active: Potency (CRL-7250) 1 nM and 58 nM | Potency (HEK293) 1.7 nM and 82 nM | Potency (HaCat [1]) 3.26 µM | Potency (KB-3-1) 7.4 nM and 116 nM

COC(=O)[C@@H]1[C@H]2C[C@H]3c4[nH]c5ccccc5c4CCN3C[C@@H]2CC[C@@H]1O
inactive: outcome (CRL-7250) | max response (HEK293) -10.9% and -9.65% | max response (HaCat [1]) 0.769% | outcome (HaCat [1]) | max response (KB-3-1) -4.37% and 9.99% | outcome (HACAT [2]) | Potency (MCC-13) | Potency (MCC-26)

Clc1ccc(Cn2c(CN3CCCC3)nc3ccccc32)cc1
inactive: Potency (P94_40) | outcome (PAD) | outcome (PC15) | outcome (PC49) | Potency (SC27B) | outcome (TAB109) | Potency (TAB113) | Potency (TAB165) | max response (CRL-7250) -0.466% | outcome (CRL-7250) | max response (HEK293) -18% | max response (HaCat [1]) -16.9% | outcome (HaCat [1]) | max response (KB-3-1) 4.33% and 5.03% | max response (NIH3T3) 3.2% and 1.49% | outcome (HACAT [2]) inactive [at 17.4 µM] | Potency (MCC-13) | Potency (MCC-26)

CCOC(=O)C1=C(N)Oc2ccc(Br)cc2C1C(C#N)C(=O)OCC (centres undefined)
inactive: max response (CRL-7250) 2.39% and -0.818% and 2% | max response (HEK293) -11.5% and -3.28% | outcome (HEK293) | max response (HaCat [1]) -16.4% | outcome (HaCat [1]) | max response (KB-3-1) -1.43% | outcome (KB-3-1) | outcome (HACAT [2]) | outcome (HEK293T) | Potency (MCC-13) | Potency (MCC-26)

Cc1c(NC(=O)c2ccc(C(C)(C)C)cc2)cccc1-c1cn(C)c(=O)c(Nc2ccc(C(=O)N3CCOCC3)cc2)n1
active: Potency (HEK293) 11.8 µM
inactive: max response (CRL-7250) 2.1% | outcome (CRL-7250) | max response (HaCat [1]) -8.79% | max response (KB-3-1) 3.17% and -18.9% | max response (NIH3T3) -19.5% and -5.9% | Potency (MCC-13) | Potency (MCC-26)

CN(C)CCC(c1ccccc1)c1ccccn1 (centres undefined)
active: Potency (W2) 4.26 µM
inactive: outcome (P93_24) | outcome (PAD) | outcome (PC15) | Potency (SC27B) | Potency (TAB113) | Potency (TAB165) | max response (CRL-7250) -4.39% | max response (HEK293) -3.33% | outcome (HEK293) | outcome (HaCat [1]) | max response (KB-3-1) -8.17% and 1.69% | max response (NIH3T3) -1.68% | outcome (NIH3T3) | outcome (HACAT [2]) | outcome (HEK293T) | Potency (MCC-13) | Potency (MCC-26)
